Source: PubChem BioAssay (NCATS)
“And” between values parts separate entries of the source, which are not always exact repeats. Identical values can stand only once. Records with an inconclusive call do not appear. The source made the active and inactive calls. Unless noted, calls come from the whole dose curve; as a rule, active = well fitted curve in the direction sought with a large enough effect; inconclusive = small, poorly fitted or top-dose-only effect, or another doubt; inactive = no such curve, though single readings can be large; an effect the other way counts as inactive or inconclusive.

Key:
[1] = Cell Viability - BJ (AID 421; calls by dose curve;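 note: potency is the fitted concentration of half-maximal effect; cells exposed to compound for 40 hours at 37 °C before readout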); conditions: BJ fibroblast viability, qHTS
In short: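 Cytotoxicity in human BJ foreskin fibroblasts is scored as loss of cellular ATP after a 40-hour exposure, measured by luciferase luminescence. Controls are DMSO and 100 uM tamoxifen.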

[2] = Cell Viability - Jurkat (AID 426;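 active = dose-dependent loss of cell ATP signal giving a full or clear fitted curve, ranked by lower potency value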; note: potency is the fitted concentration of half-maximal effect); conditions: qHTS
In short: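 Jurkat (clone E6-1, human T-cell leukemia) cells, 5000/well in complete medium, were exposed to compound for 40 hr at 37 °C. Viability was read as intracellular ATP by CellTiter-Glo luminescence; AC50 came from Hill fits of concentration-response data.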

[3] = Cell Viability - Hek293 (AID 427;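 active = compounds whose dose-response curve shows a full or clear partial loss of cell viability, called from curve shape rather than a numeric limit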;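 note: potency is the fitted concentration of half-maximal effect; cells exposed to compound for 40 hours at 37 °C before reading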); conditions: qHTS
In short: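 qHTS, human embryonic kidney (adenovirus-transformed) cells; 40 hr cpd, 37 °C; CellTiter-Glo ATP luminescence. Norm: DMSO = 0, 100 uM tamoxifen = 100% inhibition. Hill-fit AC50.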

[4] = Cell Viability - HepG2 (AID 433; calls by dose curve;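 note: potency is the fitted concentration of half-maximal effect; potency for ATP loss meaning cytotoxicity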); conditions: qHTS
In short: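 HepG2 cells, 1500 per well, treated 40 hr at 37 °C in complete medium; viability from intracellular ATP by CellTiter-Glo luminescence. Normalized to DMSO and 100 uM tamoxifen; AC50 from Hill fit of qHTS concentration-response.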

[5] = Cell Viability - SK-N-SH (AID 435; calls by dose curve;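 note: potency is the fitted concentration of half-maximal effect; compound exposure lasted 40 h at 37 °C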); conditions: SK-N-SH neuroblastoma cell viability qHTS
In short: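 SK-N-SH neuroblastoma cells (1500/well) treated 40 h at 37 °C in complete medium; viability read as cellular ATP by CellTiter-Glo luminescence. Normalized to DMSO and 100 uM tamoxifen; AC50 from Hill fits of qHTS concentration-response.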

[6] = target: Mitogen-activated protein kinase 10 (Mus musculus) (UniProt Q61831); assay: JNK3 AlphaScreen Assay (AID 530; active = well fitted curve in either direction with a large enough effect, not every such curve was filed as active;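 note: kinase came from lysate of stimulated human HepG2 cells; signal reports phosphorylation of biotinylated GST-cJun 1-79 at Ser73 with 10 µM ATP; % is set by controls: 0 for no effect and ±100 for the full control effect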); conditions: JNK3 lysate, c-Jun phosphorylation; series mostly up to 57.1 µM
In short: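 Room-temperature AlphaScreen kinase assay; pre-activated HepG2 lysate as JNK3 source, biotin-GST-cJun(1-79) substrate, 10 uM ATP, compound 15 min preincubation.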

[7] = Cell Viability - N2a (AID 540); conditions: N2a mouse neuroblastoma cell viability; at 92.2 µM (top of the series);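 note: plate controls were DMSO alone for no effect and tamoxifen control for full effect; nearly all actives have a fitted effect of over 45% in size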
In short: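 Mouse neuroblastoma N2a cells (1500/well) were preincubated 5 hr at 37 °C, then exposed to compounds for 40 hr at 37 °C in complete medium. Viability was read as intracellular ATP by CellTiter-Glo luminescence; AC50 from Hill fits.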

[8] = Cell Viability - NIH 3T3 (AID 541); conditions: NIH 3T3 cell viability, qHTS; activity change, negative = cytotoxicity: at 92.2 µM (top of the series);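 note: plate controls were DMSO alone for no effect and tamoxifen positive control for full effect; nearly all actives have a fitted effect of over 25% in size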
In short: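 NIH 3T3 mouse embryo fibroblasts (1000 cells/well) were plated in complete medium and treated with compound for 40 hr at 37 °C. Viability was read as intracellular ATP by CellTiter-Glo luminescence; AC50 values came from Hill-equation fits of concentration-response data.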

[9] = Cell Viability - HUV-EC-C (AID 542); conditions: HUV-EC-C endothelial cell viability, qHTS; series mostly up to 92.2 µM; note: % is set by controls: 0 for no effect and ±100 for the full control effect; nearly all actives have a fitted effect of over 35% in size
In short: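 HUV-EC-C normal human vascular endothelial cells, 1000 cells/well, pre-incubated 5 hr at 37 °C, then exposed to compounds for 40 hr at 37 °C in complete medium. Viability measured as intracellular ATP by CellTiter-Glo luminescence; AC50 from Hill fits.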

[10] = Cell Viability - Renal Proximal Tubule (AID 545); conditions: renal proximal tubule cells viability; at 91.7 µM (top of the series), primary cells of rat origin unless noted; note: nearly all actives have a fitted effect of over 40% in size
In short: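 Rat renal proximal tubule primary cells, 1000/well, exposed to compounds for 40 hr at 37 °C in complete medium; cellular ATP read by CellTiter-Glo luminescence. AC50 from concentration-response fitted with standard Hill equation.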

[11] = Cell Viability - Mesenchymal (AID 546); conditions: mesenchymal cells viability, qHTS; series mostly up to 91.7 µM;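 note: cells exposed to compound for 40 hours before reading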
In short: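 AC50 values reflect the drop in intracellular ATP in a human kidney mesenchymal line derived from normal glomeruli. Treatment lasts 40 hr at 37 °C in complete medium, and the signal comes from CellTiter-Glo luminescence.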

[12] = Cellular Toxicity (caspase-3) Jurkat (AID 655); conditions: Jurkat caspase-3 activation, luminescence, DMSO = 0%, tamoxifen = 100%; at 92.2 µM (top of the series);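 note: cells exposed to compound for 16 h at 37 °C before reading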
In short: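 Jurkat cells (5000/well) in complete medium exposed 16 h at 37 C; caspase-3/7 activity read by Caspase-Glo luminescence after 20 min at room temperature. Normalized to DMSO and 100 uM tamoxifen; AC50 from Hill fits.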

[13] = Cellular Toxicity (caspase-3) HUV-EC-C (AID 656); conditions: HUV-EC-C cells, caspase-3 activation (apoptosis), vehicle = 0, 100 µM tamoxifen = 100%; series mostly up to 92.2 µM
In short: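 HUV-EC-C cells (1000/well) in complete medium, compound-treated 16 h at 37 °C; caspase-3/7 activity read by Caspase-Glo 3/7 luminescence. Normalized to DMSO (basal) and 100 uM tamoxifen (100%); AC50 from Hill-equation concentration-response fits.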

[14] = Cellular Toxicity (caspase-3) SHSY5Y (AID 657); conditions: SH-SY5Y caspase-3 activation, DMSO zero, 10 µM staurosporine = 100%; series mostly up to 91.7 µM
In short: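 SH-SY5Y human neuroblastoma cells, 1500/well, exposed to compound for 16 hours at 37 °C in complete medium. Caspase-3/7 activity read by Caspase-Glo luminescence after 1 hr at room temperature, normalized to DMSO and 10 uM staurosporine; AC50 from Hill fit.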

[15] = Cellular Toxicity (caspase-3) Renal Proximal Tubule (AID 667); conditions: renal proximal tubule cells; at 91.7 µM (top of the series), primary cells freshly taken from rat, solvent-only wells 0%, staurosporine 100% unless noted;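 note: cells exposed to compound for 16 hours at 37 °C before detection; 0% = DMSO basal and 100% = 10 µM staurosporine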
In short: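 Freshly isolated primary rat kidney proximal tubule cells, 1000/well, treated 16 hr at 37 °C, then Caspase-Glo 3/7 luminescence after 1 hr. Normalized to DMSO and 10 uM staurosporine; AC50 from Hill fit.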

[16] = target: Cytochrome P450 3A4 (Homo sapiens) (UniProt P08684); assay: qHTS Assay for Inhibitors and Substrates of Cytochrome P450 3A4 (AID 884); conditions: recombinant CYP3A4, Luciferin-PPXE luminescence; series mostly up to 57.1 µM; note: % is set by controls: 0 for no effect and ±100 for the full control effect; nearly all actives have a fitted effect of over 50% in size
In short: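 20 nM human CYP3A4 with 25 uM Luciferin-PPXE (at KM) in 200 mM KPO4, preincubated 10 min with compound; NADPH regeneration started a 60 min RT reaction. Luciferin detected by luminescence, normalized to 57 uM ketoconazole as full inhibition.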

[17] = qHTS assay for small molecule agonists of retinoid X receptor alpha signaling (AID 588544); conditions: HEK293T RXRa-UAS-bla, beta-lactamase reporter, 18 h; 530 nm emission
[18] = qHTS assay for small molecule disruptors of the mitochondrial membrane potential - 1 hr assay (AID 651754; calls by dose curve; note: % is set by controls: 0 for no effect and ±100 for the full control effect; nearly all actives have a fitted effect of over 35% in size); conditions: series mostly up to 92.2 µM
In short: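 HepG2 cells, attached overnight at 37C, were exposed to compound or DMSO vehicle for 1 hr at 37C, 5% CO2, then stained with Mito-MPS dye for 30 min. Red aggregate versus green monomer fluorescence reports membrane potential.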

[19] = qHTS assay for small molecule disruptors of the mitochondrial membrane potential - 5 hr assay (AID 651755; calls by dose curve; note: % is set by controls: 0 for no effect and ±100 for the full control effect; nearly all actives have a fitted effect of over 40% in size); conditions: JC-1-type ratio dye; series mostly up to 92.2 µM
In short: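 HepG2, 2,000 cells/well, overnight attach; cpd or DMSO 5 hr, 37C/5% CO2; Mito-MPS 30 min 37C; fluor 490/535 + 540/590 nm.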

[20] = target: Peroxisome proliferator-activated receptor alpha (Homo sapiens) (UniProt Q07869); assay: qHTS assay for small molecule agonists of the peroxisome proliferator-activated receptor alpha (PPARalpha) signaling pathway (AID 651778); conditions: PathHunter PPARalpha complementation, chemiluminescence, 6 h; stronger effect = higher value; note: % of control where 0% means no effect
In short: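 Chemiluminescence from complemented enzyme reported PPARalpha activation in cells after 6 hr of compound treatment at 37 C. The detection reagent was incubated for 60 min at room temperature, and compounds were scored as agonists.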

Chain of Cytochrome P450 3A4 (Homo sapiens) (P08684 whole entry, looked up): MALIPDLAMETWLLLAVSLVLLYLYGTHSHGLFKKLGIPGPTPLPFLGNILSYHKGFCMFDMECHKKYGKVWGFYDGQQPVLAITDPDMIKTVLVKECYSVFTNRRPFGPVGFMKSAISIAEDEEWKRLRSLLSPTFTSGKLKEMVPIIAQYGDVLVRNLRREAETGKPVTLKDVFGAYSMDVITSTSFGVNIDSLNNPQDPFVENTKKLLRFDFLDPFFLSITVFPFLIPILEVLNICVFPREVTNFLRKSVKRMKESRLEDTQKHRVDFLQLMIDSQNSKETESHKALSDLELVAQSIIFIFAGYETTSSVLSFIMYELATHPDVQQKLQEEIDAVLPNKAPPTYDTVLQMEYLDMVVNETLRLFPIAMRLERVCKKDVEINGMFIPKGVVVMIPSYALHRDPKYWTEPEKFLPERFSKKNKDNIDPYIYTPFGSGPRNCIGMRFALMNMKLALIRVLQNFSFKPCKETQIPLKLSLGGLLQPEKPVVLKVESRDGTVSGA
Chain of Peroxisome proliferator-activated receptor alpha (Homo sapiens) (Q07869 whole entry, looked up): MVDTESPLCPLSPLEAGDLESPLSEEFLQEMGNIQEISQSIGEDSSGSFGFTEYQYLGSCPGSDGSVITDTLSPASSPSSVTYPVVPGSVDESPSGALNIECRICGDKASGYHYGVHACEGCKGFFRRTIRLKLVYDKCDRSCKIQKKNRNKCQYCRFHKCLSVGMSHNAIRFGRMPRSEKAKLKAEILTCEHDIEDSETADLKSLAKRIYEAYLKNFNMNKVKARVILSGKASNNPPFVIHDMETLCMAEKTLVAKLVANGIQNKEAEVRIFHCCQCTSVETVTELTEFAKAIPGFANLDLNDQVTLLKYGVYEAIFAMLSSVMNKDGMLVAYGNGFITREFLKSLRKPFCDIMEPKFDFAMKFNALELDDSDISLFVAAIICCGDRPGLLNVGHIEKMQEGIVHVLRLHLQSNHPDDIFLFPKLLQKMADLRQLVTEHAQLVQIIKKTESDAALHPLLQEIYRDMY

ClC(Cl)(Cl)c1ccccc1
inactive: Potency [1] > 92 µM | Potency [2] > 92 µM | Potency [3] > 92 µM | Potency [4] > 92 µM | Potency [5] > 92 µM | outcome [6] | activity change, negative = cytotoxicity [7] 2.93% and 2.42% | activity change, negative = cytotoxicity [8] -19.1% and -4.39% | Potency [9] | activity change, negative = cytotoxicity [10] -4.93% and -2.74% | outcome [11] | caspase-3 activation [12] 18.2% and -0.502% | outcome [13] | outcome [14] | caspase-3 activation [15] -4.62% and -2.75% | Potency [16] | Potency [18] | Potency [19] | max response [20] -2.9% and -5.05%
2.72% and -9.44%: max response [17]

COc1ccc(C=O)cc1OC
17.8% and -5.1%: max response [17]
inactive: Potency [1] > 92 µM | Potency [2] > 92 µM | Potency [3] > 92 µM | Potency [4] > 92 µM | Potency [5] > 92 µM | outcome [6] | activity change, negative = cytotoxicity [7] -19.3% | activity change, negative = cytotoxicity [8] -14% | Potency [9] | activity change, negative = cytotoxicity [10] -7.47% | outcome [11] | caspase-3 activation [12] 1.2% | outcome [13] | outcome [14] | caspase-3 activation [15] -4.32% | Potency [16] | Potency [18] | Potency [19] | max response [20] 0.927% and -2.24%

O=[N+]([O-])c1ccc(Cl)c(Cl)c1
inactive: Potency [1] > 92 µM | Potency [2] > 92 µM | Potency [3] > 92 µM | Potency [4] > 92 µM | Potency [5] > 92 µM | outcome [6] | activity change, negative = cytotoxicity [7] -3.37% | activity change, negative = cytotoxicity [8] -16.5% | Potency [9] | activity change, negative = cytotoxicity [10] -5.41% [at 91.7 µM] | outcome [11] | caspase-3 activation [12] 0.916% | outcome [13] | outcome [14] | caspase-3 activation [15] 4.74% [at 91.7 µM] | Potency [16] | Potency [18] | Potency [19] | max response [20] -3.39%
1.86%: max response [17]

CCN(CC)c1ccccc1
-1.24%: max response [17]
inactive: Potency [1] > 92 µM | Potency [2] > 92 µM | Potency [3] > 92 µM | Potency [4] > 92 µM | Potency [5] > 92 µM | outcome [6] | activity change, negative = cytotoxicity [7] 3.96% | activity change, negative = cytotoxicity [8] 4.17% | Potency [9] | activity change, negative = cytotoxicity [10] -4.65% | outcome [11] | caspase-3 activation [12] -0.552% | outcome [13] | outcome [14] | caspase-3 activation [15] 2.98% | Potency [16] | Potency [18] | Potency [19] | max response [20] -1.88%

COc1ccc(N)cc1
inactive: Potency [1] > 92 µM | Potency [2] > 92 µM | Potency [3] > 92 µM | Potency [4] > 92 µM | Potency [5] > 92 µM | outcome [6] | activity change, negative = cytotoxicity [7] -29.2% and -31.3% | activity change, negative = cytotoxicity [8] -5.61% | Potency [9] | activity change, negative = cytotoxicity [10] 0.402% and -5.11% | outcome [11] | caspase-3 activation [12] 2.07% and 0.631% | outcome [13] | outcome [14] | caspase-3 activation [15] 4.4% and -11% | Potency [16] | Potency [18] | Potency [19] | max response [20] -0.77% and -1.08%
14.8% and 16.7%: max response [17]

Clc1ccc(CO[C@@H](Cn2ccnc2)c2ccc(Cl)cc2Cl)cc1
inactive: outcome [6]

Cc1ccc([N+](=O)[O-])cc1C
inactive: Potency [1] > 92 µM | Potency [2] > 92 µM | Potency [3] > 92 µM | Potency [4] > 92 µM | Potency [5] > 92 µM | outcome [6] | activity change, negative = cytotoxicity [7] -25% | activity change, negative = cytotoxicity [8] -7.46% | Potency [9] | activity change, negative = cytotoxicity [10] -10.6% | outcome [11] | caspase-3 activation [12] -0.46% | outcome [13] | outcome [14] | caspase-3 activation [15] -2.52% | Potency [16] | Potency [18] | Potency [19] | max response [20] -4.21% and -1.01%
-11.5%: max response [17]

CCCC(=O)Cl
-4.61%: max response [17]
inactive: Potency [1] > 92 µM | Potency [2] > 92 µM | Potency [3] > 92 µM | Potency [4] > 92 µM | Potency [5] > 92 µM | outcome [6] | activity change, negative = cytotoxicity [7] 1.63% | activity change, negative = cytotoxicity [8] -0.413% | Potency [9] | activity change, negative = cytotoxicity [10] 0.416% | outcome [11] | caspase-3 activation [12] -0.695% | outcome [13] | outcome [14] | caspase-3 activation [15] 6.16% | Potency [16] | Potency [18] | Potency [19] | max response [20] -5.49%

ClC(Cl)=C(Cl)C(Cl)=C(Cl)Cl
inactive: Potency [1] > 92 µM | Potency [2] > 92 µM | Potency [3] > 92 µM | Potency [4] > 92 µM | Potency [5] > 92 µM | outcome [6] | activity change, negative = cytotoxicity [7] -4.4% | activity change, negative = cytotoxicity [8] -27.5% | Potency [9] | activity change, negative = cytotoxicity [10] -4.45% | outcome [11] | caspase-3 activation [12] -0.64% | outcome [13] | outcome [14] | caspase-3 activation [15] 5.5% | Potency [16] | Potency [18] | Potency [19] | max response [20] -0.178% and -1.05%
-9.28% and -8.5%: max response [17]
